Shn3 inh set2 – Schnurri-3 reporter inhibition in Clone20 osteoblasts | Clone20 osteoblast Shn3 3'UTR firefly luciferase, 24 h | inhibition, % at 12.5 µM | hit rate 0.52% among 360,000 | AID 588674;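 active means mean inhibition of at least 75% with every replicate also reaching 75%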;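 further: 0% = median of neutral control wells and 100% = pilot-screen positive control compound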
MITF TRPM1 inh – MITF TRPM1 promoter inhibition in SK-MEL-5 cells. hit rate 0.83% among 330,000. SK-MEL-5 TRPM1 promoter luciferase, 24 h. inhibition, % at 12.5 µM;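 active means mean inhibition across replicates of 60% or more, whatever share of single replicates reaches that level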
KKLEB cytotox – CF airway cell cytotoxicity counter-screen; KKLEB CF airway cells viability, ATPlite luminescence, overnight; active compounds read low; cells stimulated with P. aeruginosa culture filtrate; activity change (cytotoxicity), % at 5 µM; hit rate 0.36% among 360,000;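 active means corrected activity change at or below -50% at 5 µM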
CF NFkB block – inhibitors of cystic fibrosis induced NF-kB; KKLEB NF-kB-GFP reporter, PAF-induced, GFP fluorescence overnight; inhibition, % at 5 µM; hit rate 0.86% among 360,000;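 active means at least 50% inhibition at 5 µM, scaled per plate between neutral and stimulator controls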;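 further: PAF is a Pseudomonas aeruginosa culture filtrate used as stimulus; plate controls were PAF-stimulated DMSO wells for no effect and unstimulated DMSO wells for full effect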
Peg3 promoter – reduces Peg3 promoter-driven luciferase expression in HeLa. HeLa PEG-Prom luciferase reporter, luminescence, overnight. inhibition, % at 20 µM. hit rate 1.7% among 360,000. AID 588405;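 active means inhibition of at least 50% at 20 µM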
HIF-2a inh – blocks HIF-2a reporter activity. inhibition, % at 18.8 µM. AID 624352. hit rate 0.72% among 360,000. 786-0 RCC cells HIF-2a reporter, luciferase luminescence, overnight;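 active means inhibition of the luminescence signal of 40% or more relative to plate controls, in a single-dose primary screen at 18.75 µM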
CF NFkB conf – confirmation of cystic fibrosis induced NF-kB inhibitors; shares compounds with CF NFkB block; KKLEB CF airway cells, PAF-induced NF-kB-GFP fluorescence, overnight; inhibition, % at 5 µM; hit rate 64% among 1,300; in the data active means inhibition above about 40%;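 further: stimulus PAF is a Pseudomonas aeruginosa filtrate and not platelet activating factor; plate controls were DMSO wells with stimulus for no effect and unstimulated DMSO wells for full effect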
* hit, by the source's call. The list is not random: actives were taken first. Their share in the collection is about 2.7%.

How did COc1cc(/C=C/C(=O)N2CCCN(C(=O)/C=C/c3cc(OC)c(OC)c(OC)c3)CC2)cc(OC)c1OC do in these assays?
Shn3 inh set2: 0.5; MITF TRPM1 inh: 10.5; KKLEB cytotox: 7.1; CF NFkB block: -28.8; Peg3 promoter: 4.0; HIF-2a inh: 5.5

Results for COc1cc2c(c(OC)c1OC)-c1ccc(NCc3ccccc3)c(=O)cc1C(NC(C)=O)CC2 (centres undefined) ?
Shn3 inh set2: 21.4; KKLEB cytotox: -37.0; CF NFkB block: 63.6*; Peg3 promoter: 1.3; HIF-2a inh: 24.0; CF NFkB conf: 86.6*

Results for C[C@@H]1C[C@H]2[C@@H]3CCC4=CC(=O)C=C[C@]4(C)[C@@]3(F)[C@@H](O)C[C@]2(C)[C@@]1(O)C(=O)CO ?
Shn3 inh set2: 6.8; MITF TRPM1 inh: -26.6; KKLEB cytotox: 13.2; CF NFkB block: 70.6*; Peg3 promoter: -7.3; HIF-2a inh: 34.6; CF NFkB conf: 21.4

What do the screens show for `COC(=O)c1c(-c2ccc(C)cc2)csc1NC(=O)Cc1ccc(OC)c(OC)c1`?
Shn3 inh set2: 33.6; MITF TRPM1 inh: 2.0; KKLEB cytotox: -5.7; CF NFkB block: 3.1; Peg3 promoter: 18.8; HIF-2a inh: 18.0

Results for COc1ccc2nc(C)cc(Nc3ccc(C)cc3)c2c1 ?
Shn3 inh set2: 8.3; MITF TRPM1 inh: 12.9; KKLEB cytotox: 9.5; CF NFkB block: -20.3; Peg3 promoter: 23.8; HIF-2a inh: 10.2

How did COc1ccc(-c2cnc(N)nc2-c2ccc(OCc3ccccc3)cc2O)cc1 do in these assays?
Shn3 inh set2: -6.3; MITF TRPM1 inh: 1.6; KKLEB cytotox: -7.2; CF NFkB block: 26.7; Peg3 promoter: 0.5; HIF-2a inh: 9.8

How did COc1ccc(NC(=O)Nc2cccc3c2O[C@H](CN(C)Cc2ccc(-c4ccccc4)cc2)[C@@H](C)CN([C@H](C)CO)C3=O)cc1 do in these assays?
Shn3 inh set2: 16.8; MITF TRPM1 inh: 22.8; KKLEB cytotox: -32.5; CF NFkB block: 58.8*; Peg3 promoter: 93.9*; HIF-2a inh: -11.0; CF NFkB conf: -9.4

What do the screens show for `Cc1ccc(/C=[N+](\[O-])c2ccc(N(C)C)cc2)c2nsnc12`?
Shn3 inh set2: inconclusive; MITF TRPM1 inh: 6.8; KKLEB cytotox: -24.3; CF NFkB block: 68.5*; Peg3 promoter: -158.2; HIF-2a inh: 20.9; CF NFkB conf: -67.8

How did O=C(Nc1ccc(OCc2ccccc2)cc1)c1cccnc1 do in these assays?
Shn3 inh set2: -15.5; MITF TRPM1 inh: -41.1; KKLEB cytotox: 8.9; CF NFkB block: 7.0; Peg3 promoter: -53.6; HIF-2a inh: -107.4

How did COC(=O)[C@]12CCCCC=C1N(CCc1ccc(OC)c(OC)c1)C(=O)[C@H](CC(=O)N1CCCCC1)C2 do in these assays?
HIF-2a inh: 13.4

What do the screens show for `CC(=O)Oc1ccccc1C(=O)Oc1ccc(/C=N/n2cnnc2)cc1`?
Shn3 inh set2: 2.1; MITF TRPM1 inh: -5.5; KKLEB cytotox: -15.3; CF NFkB block: 72.9*; Peg3 promoter: 9.1; HIF-2a inh: 14.7; CF NFkB conf: 63.8*

How did Cc1ccc(S(=O)(=O)Nc2nc3ccccc3nc2Nc2cccc(S(=O)(=O)N3CCCC3)c2)cc1 do in these assays?
Shn3 inh set2: 25.6; MITF TRPM1 inh: -4.4; KKLEB cytotox: -43.7; CF NFkB block: 68.8*; Peg3 promoter: 36.7; HIF-2a inh: -49.0; CF NFkB conf: 70.8*

What do the screens show for `Cc1ccccc1-c1ccc(CN2C(C)C(=O)N(Cc3cn(Cc4ccco4)nn3)CCS2(=O)=O)cc1` (centres undefined)?
Shn3 inh set2: -6.3; KKLEB cytotox: 7.0; CF NFkB block: 60.1*; Peg3 promoter: 27.4; HIF-2a inh: 2.0; CF NFkB conf: 19.2

What do the screens show for `CC1C(c2ccccc2)OCCN1C(=S)Nc1ccc(S(=O)(=O)N2CCCCC2)cc1` (centres undefined)?
Shn3 inh set2: -5.9; KKLEB cytotox: -0.9; CF NFkB block: 57.5*; Peg3 promoter: 19.6; HIF-2a inh: 16.0; CF NFkB conf: 60.2*

How did Oc1cc2c(cc1C(c1ccc(Br)cc1)N1CCCC1)OCO2 (centres undefined) do in these assays?
Shn3 inh set2: -1.3; MITF TRPM1 inh: -4.4; KKLEB cytotox: -20.9; CF NFkB block: 53.3*; Peg3 promoter: 5.9; HIF-2a inh: 10.3; CF NFkB conf: 33.1

Results for CCCCCCc1cc2cc(C(=O)OCC)c(=O)oc2cc1O ?
Shn3 inh set2: 24.6; MITF TRPM1 inh: 3.2; KKLEB cytotox: -31.7; CF NFkB block: 53.3*; Peg3 promoter: 27.0; HIF-2a inh: -44.9; CF NFkB conf: 78.0*

Results for Clc1cccc(Nc2nc(-c3ccncc3)nc3ccccc23)c1 ?
Shn3 inh set2: 11.9; MITF TRPM1 inh: 5.0; KKLEB cytotox: -42.5; CF NFkB block: 64.2*; Peg3 promoter: 82.5*; HIF-2a inh: 7.8; CF NFkB conf: -39.5

What do the screens show for `CCCCCCSc1cccc(-c2nc3ccc(C)cn3c2NCc2ccccc2)c1`?
Shn3 inh set2: -6.4; MITF TRPM1 inh: -22.6; KKLEB cytotox: 9.1; CF NFkB block: 20.8; Peg3 promoter: -59.3; HIF-2a inh: -185.3

What do the screens show for `O=C(NNc1ccccc1Br)C(O)(c1cccc(C(F)(F)F)c1)c1cccc(C(F)(F)F)c1`?
Shn3 inh set2: 53.6; MITF TRPM1 inh: 18.8; KKLEB cytotox: -47.1; CF NFkB block: 56.9*; Peg3 promoter: 53.8*; HIF-2a inh: 24.2; CF NFkB conf: 83.1*

How did O=C(O)/C=C/C(=O)Nc1ccc(Oc2ccccc2)cc1 do in these assays?
Shn3 inh set2: 1.8; MITF TRPM1 inh: -14.5; KKLEB cytotox: 2.3; CF NFkB block: 3.9; Peg3 promoter: 6.2; HIF-2a inh: 11.9

How did CC(=O)c1ccc(NC(=O)Nc2ccc3c(c2)N(C)C(=O)CS3)cc1 do in these assays?
Shn3 inh set2: -15.2; MITF TRPM1 inh: -16.2; KKLEB cytotox: -33.8; CF NFkB block: 71.8*; Peg3 promoter: -14.3; HIF-2a inh: -49.9; CF NFkB conf: 53.1*

What do the screens show for `Cc1ccc(S(=O)(=O)n2ccc3cccnc32)cc1`?
Shn3 inh set2: -8.5; MITF TRPM1 inh: 11.1; KKLEB cytotox: -6.8; CF NFkB block: 10.7; Peg3 promoter: 16.3; HIF-2a inh: 8.9

How did CCC(c1nnc(SCC(=O)Nc2cc(S(C)(=O)=O)ccc2Cl)n1Cc1ccccc1)N(C)C (centres undefined) do in these assays?
Shn3 inh set2: 7.4; MITF TRPM1 inh: 1.6; KKLEB cytotox: -2.1; CF NFkB block: 0.9; Peg3 promoter: 11.7; HIF-2a inh: 14.6

How did COc1ccc(-c2ccc(F)cc2)cc1[C@H]1[C@H]2C=CC[C@@H](C)[C@@H]2C(=O)N1Cc1ccccc1 do in these assays?
Shn3 inh set2: 21.6; MITF TRPM1 inh: -11.6; KKLEB cytotox: -1.9; CF NFkB block: 75.1*; Peg3 promoter: 16.0; HIF-2a inh: 11.2; CF NFkB conf: 35.4

Results for CCCOc1ccc(/C(O)=C2/C(=O)C(=O)N(c3ccccn3)C2c2ccc(OC)cc2)cc1C (centres undefined) ?
Shn3 inh set2: 1.8; MITF TRPM1 inh: 5.6; KKLEB cytotox: -10.7; CF NFkB block: -5.9; Peg3 promoter: -5.8; HIF-2a inh: -1.7

Compound activity as filed in PubChem.
